The text below walks through data of PubChem BioAssay AID434947 (Broad Institute, 2010).

About 15 (0.7%) of roughly 2,200 compounds were called active. This is one part of a sample in which actives are shown more often than they occur. Unmarked numbers belong to inactive results.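 Rule for the calls: active = fitted half-maximal concentration for loss of luminescence signal no more than a set limit of log units above the top tested concentration; inconclusive = flat fit with 30 to 70% signal loss, or invalid fit; inactive = half-maximal concentration above that set limit.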

The assay can be described thus: inhibitors of ADP-Glo detection reagents, dose response, artefact control for GSK3beta inhibitor project, biochemical, luminescence, cell-free, homogeneous (AID 434947).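 Note: kinase-free counter screen of ADP-Glo detection reagents for GSK3beta hits.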 As to conditions: 5 uM ADP.
For the molecule `COc1cccc(C(=O)Nc2nnc(C(C)C)s2)c1`, the EC50 is > 30 µM.
For `CCOC(=O)CCCSc1nnc(CCCCCN2C(=O)c3cccc4cccc(c34)C2=O)o1`, the EC50 was > 30 µM.
Turning to `COc1cccc(C(=O)Nc2ccc(C(=O)NCC(C)C)cc2)c1`, the EC50 is > 30 µM.
For `CCCc1cc(O)c2c(C)cc(=O)oc2c1` the value was > 30 µM; for `CC1CCN(Cc2c(C(=O)N/N=C/c3ccccc3O)nnn2-c2nonc2N)CC1`, > 30 µM; for `N/C(Cc1nc2ccccc2s1)=N\O`, > 30 µM.
Consider `CCc1ccc(/C=N/NC(=O)c2nnn(-c3nonc3N)c2CN2CCc3ccccc32)cc1`, for which the EC50 was > 30 µM.
Consider `CCCOc1ccc(-c2c(C(=O)N/N=C(\C)c3ccco3)nnn2-c2nonc2N)cc1`, for which the EC50 was > 30 µM.
Take `Cc1ccc(-c2cc(C(=O)NCCc3ccccn3)c3ccccc3n2)c(C)c1`: the EC50 is > 30 µM.
With `Cc1cc(C(=O)c2ccccc2)c(NC(=O)CN2CCOCC2)s1`, the EC50 is > 30 µM.
For `NC(=O)C1CCN(c2nc3c(S(=O)(=O)c4ccccc4)nnn3c3ccccc23)CC1`, the EC50 was > 30 µM.
On to `COc1ccc(NC(=O)c2sc(SC)nc2N)cc1`, for which the EC50 is > 30 µM.
Consider `O=C(Nc1ccnn1C1CCN(Cc2cccc(OCCO)c2)CC1)C1CCCC1`, for which the EC50 was > 30 µM.
With `CC(C)N1CCc2c(sc(NC(=O)CCS(=O)(=O)c3ccccc3)c2C(N)=O)C1`, the EC50 was > 30 µM.
As for `CN(Cc1c(C(=O)N/N=C/c2ccccc2F)nnn1-c1nonc1N)c1ccccc1`, the EC50 was > 30 µM.
Turning to `CC(C)OCCCN1CN(S(=O)(=O)c2cccc(Cl)c2)c2nc3ccccc3nc21`, the EC50 is > 30 µM.
On to `Cc1ccnc(NC(=O)c2ccc([N+](=O)[O-])o2)c1`, for which the EC50 was > 30 µM.
As to `CC1=NN(C(=O)CCc2ccc3c(c2)OCO3)C(O)(C(F)(F)F)C1` (stereo not given), the EC50 was > 30 µM.
For the molecule `Cc1ccc(S(=O)(=O)/N=C2/NC(=O)/C(=C/c3ccccc3)S2)cc1`, the EC50 is > 30 µM.
For `Cc1nn(-c2ccccc2)c2c1cc1c(=O)n(C)c(=O)nc-1n2-c1ccccc1F` the value was > 30 µM.
For `Cc1nc(NCCCn2ccnc2)c2ccccc2n1`, the EC50 is > 30 µM.
Take `COC(CNC(=O)CCc1c(C)nc2c(c(C)nn2-c2ccc(C)cc2)c1C)OC`: the EC50 was > 30 µM.
`CSc1nc(C)cc(-n2ccc(=O)[nH]c2=O)n1`: the EC50 was > 30 µM.
`COc1cccc(C(=O)NCC(=O)N/N=C(C)\C=C\c2ccccc2)c1`: the EC50 is > 30 µM.
With `CC(C)CCNc1nc(N)c([N+](=O)[O-])c(NCC2CCCO2)n1` (stereo not given), the EC50 is > 30 µM.
For `CC(C)CCNc1nc(N)c([N+](=O)[O-])c(NC2CCCCC2)n1` the value was > 30 µM; for `COc1cccc2cc(C(=O)OC(C)C(=O)c3ccc(C)cc3)c(=O)oc12` (stereo not given), > 30 µM.
For `O=C(CCSc1nnc(-c2ccncc2)o1)Nc1ccc(F)cc1` the value was > 30 µM; for `N#Cc1c(N)n(-c2cccc(O)c2)c2nc3ccccc3nc12`, > 30 µM.
In the case of `Cc1ccc2sc(N3CCN(CCNC(=O)c4ccco4)CC3)nc2c1C`, the EC50 is > 30 µM.
For `Cc1cc([N+](=O)[O-])c(C)cc1-c1ccc(/C=N/n2cnnc2)o1` the value was > 30 µM.
On to `CCN(CC)Cc1c(O)ccc2occ(C(=O)c3ccc(OC)cc3)c12`, for which the EC50 is > 30 µM.
Take `COCCOc1ccc(C(F)(F)F)cc1NC(=O)COC(=O)c1cc[n+]([O-])cc1`: the EC50 was > 30 µM.
For `O=[N+]([O-])c1cc(/C=N/O)ccc1N1CCCC1` the value was > 30 µM; for `COc1cccc2cc(C(=O)CS(=O)(=O)c3ccc(C)cc3)c(=O)oc12`, > 30 µM.
With `Cc1ccc(Sc2ccc(/C=N/O)cc2[N+](=O)[O-])cc1`, the EC50 is > 30 µM.
On to `Cc1ccc(C(=O)O/N=C\c2ccc(N3CCCCC3)c([N+](=O)[O-])c2)cc1`, for which the EC50 was > 30 µM.
As for `Cc1ccnc(SCCn2c(N3CCOCC3)nc3c2c(=O)[nH]c(=O)n3C)n1`, the EC50 is > 30 µM.
For `COc1ccc(-c2nn(-c3ccccc3)cc2CO)cc1OC` the value was > 30 µM; for `Cc1ccc(S(=O)(=O)CC(=O)c2cc3cccc(C)c3oc2=O)cc1`, > 30 µM.
Consider `Cc1cnc(C(=O)OCC(=O)N2c3ccccc3CC2C)cn1` (stereo not given), for which the EC50 is > 30 µM.
`Cn1c(=S)n(CCC(=O)O)c2ccccc21`: the EC50 is > 30 µM.
As for `NC(=O)c1ccc(Oc2ccc(Cl)c3ccccc23)c([N+](=O)[O-])c1`, the EC50 is > 30 µM.
For the molecule `CCOC(=O)COC(=O)c1ccc(O)cc1`, the EC50 is > 30 µM.
For `CN(C)S(=O)(=O)c1cc(NC(=O)COC(=O)Cc2ccc(Br)cc2)ccc1Cl` the value was > 30 µM.
On to `N#Cc1c(-c2ccccc2)nc(SCC(=O)Nc2ccc(OC(F)(F)Cl)cc2)[nH]c1=O`, for which the EC50 is > 30 µM.
For `COCCn1c(SCC(=O)Nc2ccc(Cl)c(S(=O)(=O)N(C)C)c2)nc2ccccc21` the value was > 30 µM; for `COc1ccc2nc(C)cc(N3CCOCC3)c2c1`, > 30 µM.
As to `COc1ccc(C(=O)c2ccsc2N)cc1`, the EC50 is > 30 µM.
With `COc1ccc(C(=O)O/N=C(/C)c2cccs2)cc1`, the concentration giving a half-maximal response (EC50) was 16.2 µM (active).
On to `CCn1c(/C=C/N(C(C)=O)c2ccccc2)[n+](CC)c2ccc(Cl)cc21`, for which the EC50 is > 30 µM.
For `CN(C)c1ccc(C(=O)NN2C(=O)c3ccccc3C2=O)cc1` the value was > 30 µM.
In the case of `CCOc1ccc(/C=N/Nc2ccccn2)cc1OC`, the EC50 is > 30 µM.
Take `CCc1nnc(NC(=O)c2cc(-c3ccccc3)nn2-c2ccccc2)s1`: the EC50 was > 30 µM.
Take `O=C(Nc1ccccc1)Nc1ccncc1`: the EC50 is > 30 µM.
`COc1cccc(C(=O)Nc2nc3ccccc3s2)c1`: the EC50 is > 30 µM.
For the molecule `CCOC(=O)/C(C#N)=C/c1cn(CCC(=O)O)nc1-c1ccccc1`, the EC50 was > 30 µM.
Consider `NS(=O)(=O)c1cc(C(=O)N=Nc2c(O)[nH]c3ccccc23)ccc1Cl`, for which the EC50 is > 30 µM.
Consider `CCCC(=O)Nc1nn(CC(C)C)c2nc3cc(C)ccc3cc12`, for which the EC50 was > 30 µM.
Regarding `Cc1ccc(S(=O)(=O)NNC(=O)c2cccc(O)c2)cc1`, the EC50 was > 30 µM.
Take `Cc1cc(NC(=O)/C=C/c2cccc(F)c2)n(-c2nc3ccccc3[nH]2)n1`: the EC50 is > 30 µM.
On to `CC(C)(C)C(=O)COC(=O)c1ccc(O)cc1`, for which the EC50 is > 30 µM.
On to `CCOC(=O)c1nnn(-c2nonc2N)c1CN(CC)CC`, for which the EC50 is > 30 µM.
Take `CCCn1nc(NC(=O)C(C)C)c2cc3cc(OC)ccc3nc21`: the EC50 was > 30 µM.
Take `OCCNc1nc(-c2cccnc2)nc2ccccc12`: the EC50 was > 30 µM.
For the molecule `CN(CCO)c1cc(N2CCC3(CC2)OCCO3)c2nonc2c1[N+](=O)[O-]`, the EC50 is > 30 µM.
`Cc1ccc(-c2nc(Nc3cccc(O)c3)c3ccccc3n2)cc1`: the EC50 is > 30 µM.
Consider `CCOC(=O)c1nnn(CC(=O)Nc2cccc(OC)c2)c1C(=O)OCC`, for which the EC50 was > 30 µM.
With `CN1CCN(c2nc(-c3ccccc3)nc(-c3ccccc3)c2C#N)CC1`, the EC50 was > 30 µM.
For `NS(=O)(=O)c1ccc(CCNC(=O)CSc2nc3ccsc3c(=O)n2C2CC2)cc1` the value was > 30 µM.
Consider `COc1ccc(-c2nn(-c3ccccc3)cc2/C=N/N2C(=O)CSC2=S)cc1`, for which the EC50 was > 30 µM.
Regarding `CCCCn1nc(NC(=O)CCC)c2cc3cc(OC)ccc3nc21`, the EC50 is > 30 µM.
`O=C(/C=C/c1ccc2ccccc2c1)c1ccoc1`: the EC50 is > 30 µM.
For the molecule `c1ccc(OCCCn2nnc(-c3ccncc3)n2)cc1`, the EC50 was > 30 µM.
Consider `CCCn1c(SCC(=O)Nc2ccc(Cl)cn2)nnc1C1CC1`, for which the EC50 is > 30 µM.
As to `COC(=O)c1nnn(-c2nonc2N)c1CSc1ccc(Cl)cc1`, the EC50 is > 30 µM.
Take `O=C(O)c1ccccc1N/N=C\c1ccnc2ccccc12`: the EC50 is > 30 µM.
With `Cc1ccc2nc3c(cc2c1)c(NC(=O)c1ccccn1)nn3CC(C)C`, the EC50 is > 30 µM.
`CN1CCN(C(=O)Cn2ncc3c([nH]c4ccccc43)c2=O)CC1`: the EC50 was > 11 µM.
For `CCCCC(CC)C(=O)Nc1ncc([N+](=O)[O-])s1` (stereo not given), the EC50 was > 30 µM.
As to `CSc1nc2c(c(=O)[nH]1)C(c1ccccc1)C1=C(CC(C)(C)CC1=O)N2` (stereo not given), the EC50 was > 30 µM.
For `COc1cc(OC)c(OC)cc1CNCC1COc2ccccc2O1` (stereo not given) the value was > 30 µM.
As for `O=C(O)COc1ccc(C(=O)c2ccccc2)cc1`, the EC50 was > 30 µM.
For `COc1ccc(/C=C2/Sc3ccc(C(=O)NCCN4CCCCCC4)cc3NC2=O)cc1` the value was > 30 µM; for `CC(=O)C(Sc1ccc2nnc(-c3ccc(F)cc3)n2n1)C(C)=O`, > 30 µM; for `O=C1Nc2cc(C(=O)NCCCN3CCOCC3)ccc2S/C1=C/c1ccccc1F`, > 30 µM.
Turning to `Nc1nc(NCCc2ccccc2)nc(NCCO)c1[N+](=O)[O-]`, the EC50 was > 30 µM.
For `CC(C)c1ccc(NC2=CC(=O)CC(C)(C)C2)cc1` the value was > 30 µM.
Take `O=C(Nc1cc(-c2ccccc2)[nH]n1)c1ccccc1`: the EC50 is > 30 µM.
Consider `CC(C)N1C(=O)N(c2ccc(Cl)cc2)C(C)(O)CC1(C)C` (stereo not given), for which the EC50 is > 30 µM.
